From PMC7826789 (International Journal of Molecular Sciences, 2021)

Each compound was assayed on KIT.

Row | SMILES | Kinases covered
1 | CCS(=O)(=O)c1ccc(OC)c(Nc2ncc(-c3cccc(OC)c3)o2)c1 [GW580509X] | KIT
2 | O=C(Nc1ccccc1)Nc1cccc(Oc2ccc3nccn3n2)c1 [TPKI-39] | KIT
3 | COc1cc2nccc(Nc3ccc(OCc4ccc(NC(C)=O)cc4)cc3)c2cc1OC [GW440135] | KIT
4 | Nc1n[nH]c2ncc(-c3ccccc3)cc12 [SB-517081] | KIT
5 | CCS(=O)(=O)c1ccc(OC)c(Nc2ncc(-c3cccc(F)c3)o2)c1 [GW621970X] | KIT
6 | C/C(Nc1ccc(S(N)(=O)=O)cc1)=C1/C(=O)Nc2ccccc21 [GW335962X] | KIT
7 | Nc1ncnc2occ(-c3ccc(NC(=O)Nc4cc(C(F)(F)F)ccc4F)cc3)c12 [GW770249X] | KIT
8 | Cl.O=C(Nc1ccc(Oc2ccc3[nH]c(NC(=O)c4ccco4)nc3c2)cc1)Nc1cc(C(F)(F)F)ccc1F [GW683134A] | KIT
9 | Cn1ccc2ncnc(Oc3ccc(NC(=O)Nc4ccccc4)cc3)c21 [TPKI-69] | KIT

The compounds below were run on LRRK2.

Row | SMILES | Kinases covered
10 | CNc1nc(Nc2ccc(C(=O)N3CCOCC3)cc2OC)ncc1Cl [HG-10-102-01] | LRRK2
11 | CNc1nc(Nc2ccc(C(=O)N3CCOCC3)cc2OC)nc2[nH]cc(Cl)c12 [JH-II-127] | LRRK2
12 | C[C@@H]1CCNC(=O)c2cc3ccc(C(=O)Nc4nc5ccccc5n4CCCN(C)C)cc3n21 [BI00645435] | LRRK2
13 | O=C(Nc1cccnc1)c1cc(-c2ccnc(F)c2)ccc1OCc1ccccc1 [GSK2578215] | LRRK2
